Molecules are shown by their SMILES. Records with an inconclusive call do not appear. A call without a number means that no potency is given here. The source made the active and inactive calls. Calls follow the shape of the dose curve; as a rule, active = well fitted cell-killing curve with a large enough effect; inconclusive = small, poorly fitted or top-dose-only effect; inactive = flat fitted curve, though single readings scatter.

This assay in a line: Cell Viability - LYMP2-011 (AID 969). Also: nearly all actives have a fitted effect of over 60% in size. To be noted: LYMP2-011 lymphoblastoid cells viability; series mostly up to 92.2 µM. An excerpt:
NIH Chemical Genomics Center [NCGC]
NIH Molecular Libraries Screening Centers Network [MLSCN]
National Institutes of Environmental Health Sciences [NIEHS]
National Toxicology Program [NTP]
We have developed a 1536-well cell-based assay for quantitative high throughput screening (qHTS) against a number of cell lines to determine in vitro cytotoxicity of small molecules. This particular assay uses a human lymphoblastoid cell line (LYMP2-011) purchased from Coriell Institute for Medical Research.
NCGC Assay Protocol Summary:
The CellTiter-Glo luminescent cell viability assay (Promega) is a homogeneous method to measure the number of viable cells in culture. The end point readout of this assay is based on quantitation of intracellular ATP, an indicator of metabolic activity, using the luciferase reaction. Luciferase catalyzes the oxidation of beetle Luciferin to oxyluciferin and light in the presence of ATP. The luminescent signal is proportional to amount of ATP present.
Using the CellTiter-Glo luminescent cell viability assay, the amount of cellular ATP was measured in the lymphoblastoid cell line with complete culture medium following compound treatment for 24 hours. The assay was performed in opaque white Kalypsys 1536-well plates. In the screen, tetraoctylammonium bromide was used as positive control. Library compounds were measured for their ability to cause acute toxicity in the cell line, as reflected by a decrease in intracellular ATP levels, in a concentration-dependent manner. […] AC50 values were determined from concentration-response data modeled with the standard Hill equation.
qHTS protocol for CellTiter Glo lymphoblastoid cellular assay
[Step] [Parameter] [Value] [Description]
1. Reagent; 5 uL; 2500 lymphoblastoid cells/well
2. Time; 5 hr; 37 C incubation
4. Controls; 23 nL; Tetraoctylammonium bromide 6.4pM to 92 uM
5. Time; 24 hr; 37 C incubation
6. Reagent; 5 uL; CellTiter Glo reagent
7. Time; 30 min; Room Temperature
8. Detection; Luminescence; Viewlux plate reader
Keywords: cell viability, cytotoxicity, lymphoblastoid cell line, luminescence, NTPHTS, NTPHTS_NCGC, NIEHS, DSSTox, MLSMR, MLSCN, NIH Roadmap, qHTS, NCGC
Regarding `CC(O)CC(C)O` (stereo not given), the Potency entry was “inactive”. To `Cc1ccc(Cl)cc1` belongs “inactive”; to `C=C(C)C(=O)OCCCCCCCCCC`, “inactive”. To `CCCCCCCN` belongs “inactive”; to `CCCOCC(C)OCC(C)O` (stereo not given), “inactive”. To `COC(=O)CCCC(=O)OC` belongs “inactive”; to `BrC(Br)C(Br)Br`, “inactive”; to `O=Cc1ccccc1Cl`, “inactive”.

`O=C1OC(=O)c2c(Br)c(Br)c(Br)c(Br)c21`: the Potency result was “inactive”. To `COc1ccc(N)c(C)c1` belongs “inactive”; to `CC(=O)c1nccs1`, “inactive”; to `O=Cc1c(Cl)cccc1Cl`, “inactive”.

For `CCCCCO`, the Potency entry is “inactive”. To `O=Cc1ccc(C(=O)O)cc1` belongs “inactive”. To `COC(=O)CCC(=O)OC` belongs “inactive”; to `CC(CCl)OC(C)CCl` (stereo not given), “inactive”; to `C1CCC2OC2C1` (stereo not given), “inactive”. On to `Cc1ccc2cccnc2c1`, for which the Potency entry is “inactive”. To `CC(C)CO` belongs “inactive”; to `C=CC(=O)OCCCC`, “inactive”; to `Cc1cscn1`, “inactive”. As to `CC#N`, the Potency result is “inactive”. On to `CCOc1cc(OCC)c(C(C)=O)cc1OCC`, for which the Potency result was “inactive”. `O=C(Cl)c1cccc([N+](=O)[O-])c1`: the Potency result was “inactive”. As to `COC(=O)c1ccccc1`, the Potency entry is “inactive”. Consider `CCC(C)O` (stereo not given), for which the Potency result is “inactive”. For the compound `CCCCC(CC)C(=O)O` (stereo not given), the Potency result was “inactive”. With `CCOCCO`, the Potency result is “inactive”.

As to `CCOC(=O)C(C)C(C)=O` (stereo not given), the Potency entry was “inactive”. To `CC=C(Cl)Cl` belongs “inactive”; to `CCCCCCCCN`, “inactive”; to `Cc1ccc(S(=O)(=O)NC2CCCCC2)cc1`, “inactive”.

With `C=CC(=O)NC(C)C`, the Potency entry was “inactive”. To `O=C1C=CCCC1` belongs “inactive”; to `CC(C)C(C)C`, “inactive”; to `c1ccc2c(c1)Oc1ccccc1S2`, “inactive”. To `CCN(C(=O)N(CC)c1ccccc1)c1ccccc1` belongs “inactive”; to `Cc1ccc(C#N)cc1`, “inactive”. In the case of `Cc1cccc(C)c1`, the Potency result is “inactive”. To `C1COC1` belongs “inactive”.

These data come from PubChem BioAssay (NCATS).
